Laboratory results: PubChem BioAssay (NCATS)
Inconclusive results are not listed. Values without a mark were called inactive. Calls come from the whole dose curve; as a rule, active = well fitted inhibition curve with a large enough effect; inconclusive = small, poorly fitted or top-dose-only effect; inactive = flat fitted curve, though single readings scatter.
% is set by controls: 0 for no effect and ±100 for the full control effect.

These compounds were tested against Calcium and integrin-binding protein 1 (Homo sapiens) (UniProt Q99828) (assay: Primary qHTS for Identification of Calcium Integrin Binding Protein 1 (CIB1) Competitor (AID 1508620; note: top concentration of the series differs between compounds)). Details: CIB1-GST / FITC-alphaIIb peptide fluorescence polarization; series mostly up to 114 µM; activity change, negative = inhibition: at the top concentration.
Calcium and integrin-binding protein 1 (Homo sapiens), sequence (Q99828 whole entry, looked up): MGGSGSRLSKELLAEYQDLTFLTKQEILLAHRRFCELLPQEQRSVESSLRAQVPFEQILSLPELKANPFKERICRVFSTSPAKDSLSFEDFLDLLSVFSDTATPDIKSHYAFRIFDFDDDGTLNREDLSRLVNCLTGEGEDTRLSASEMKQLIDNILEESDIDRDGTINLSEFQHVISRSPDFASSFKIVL
Outline: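 Fluorescence polarization competition: GST-tagged CIB1 (1 uM final) preincubated with compound 15 min at room temperature, then FITC-labelled alphaIIb peptide (100 nM final) added. After 15 min at room temperature, polarization read at Ex 480/Em 540.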
With `Fc1ccc(-c2ccc(Nc3nc(-c4ccncc4)nc4ccccc34)cc2F)c(Cl)c1` the “activity change, negative = inhibition” value was 4.46%. With `COc1cccc(-c2nnc3n2N=C(c2cc(OC)ccc2OC)CS3)c1` the “activity change, negative = inhibition” value was 0.905%. With `COCC1CCCN(C(=O)CC(c2ccc3c(c2)OCO3)c2c(O)cc(OC)cc2OC)C1` (stereo not given) the “activity change, negative = inhibition” value was -3.64% [at 228 µM]. In the case of `Oc1ccc(CNc2nccc3ccccc23)c2cccnc12`, the “activity change, negative = inhibition” value is reported as 0.4%. In the case of `C/C=C\C1=CCCC1Nc1ncnc2ccc(-c3c(C)noc3C)cc12` (stereo not given), the “activity change, negative = inhibition” value is reported as -2.11%. For `Cc1ccnc(C(=S)N2CCN(c3cccc(C(F)(F)F)c3)CC2)c1`, the “activity change, negative = inhibition” value was -1.34%. For `c1nc(N2CCC(N3CCCC3)CC2)c2cc(-c3ccc4c(c3)OCO4)ccc2n1`, the “activity change, negative = inhibition” value was 4.16%. `CC(C)(C)OC(=O)N1CCN(c2ccc(NCc3ccc(-c4cccc([N+](=O)[O-])c4)o3)cc2)CC1` was tested, and the “activity change, negative = inhibition” value was -3.14%. `COC(=O)c1ccccc1NC(=O)c1ccccc1OC(F)F` was tested, and the “activity change, negative = inhibition” value was -0.0702%. In the case of `Oc1cc(NCc2ccc(Cl)cc2)cc2cccnc12`, the “activity change, negative = inhibition” value is reported as 0.389%. For `Cn1nnnc1Sc1ncnc2scc(-c3ccccc3Cl)c12`, the “activity change, negative = inhibition” value was -0.191%. With `O=S(=O)(Nc1nc(-c2ccccc2C(F)(F)F)nc2ccccc12)c1ccc(-c2ccnc(C(F)(F)F)c2)cc1` the “activity change, negative = inhibition” value was -13.7%. With `Cc1cc(NS(=O)(=O)c2ccc3c(c2)CCC(=O)N3)ccc1F` the “activity change, negative = inhibition” value was 1.56%. In the case of `CC(=O)Nc1ccccc1NC(=O)c1cnn2c(C)cc(C)nc12`, the “activity change, negative = inhibition” value is reported as 0.0809%. For `O=[S+]([O-])(c1cc2ccccc2o1)N1CCN([S+](=O)([O-])c2c(F)cccc2F)CC1`, the “activity change, negative = inhibition” value was 0.977%. For `O=C1c2ccccc2C(=O)N1c1ccc2ccccc2n1`, the “activity change, negative = inhibition” value was 1.41%. `COc1ccc2c(c1)Oc1ncn(CCN3CCOCC3)c(=N)c1C2c1ccc(OC)c(OC)c1` (stereo not given) was tested, and the “activity change, negative = inhibition” value was -1.45%. In the case of `COc1ccc(CN(Cc2ccccc2)C(=O)c2ccccc2O)cc1`, the “activity change, negative = inhibition” value is reported as 2.91%. `O=C(Nc1ccc(-n2cncn2)c(F)c1)Nc1nnc(-c2ccncc2)s1` was tested, and the “activity change, negative = inhibition” value was 4.45%. In the case of `Cc1cccc(CNc2ncnc3ccc(-c4ccccc4Cl)cc23)c1`, the “activity change, negative = inhibition” value is reported as 2.68%. In the case of `Clc1ccc(CN(CCCNc2ncnc(NCCCc3cnc[nH]3)n2)c2ccc(Br)cn2)cc1Cl`, the “activity change, negative = inhibition” value is reported as 2.63%. For `Cc1cc(C)nc(NC(=S)N2CCN(c3ccc(Cl)cc3[N+](=O)[O-])CC2)c1`, the “activity change, negative = inhibition” value was -16.8%. For `Cc1ccnc(NC(=S)N2CCN(c3ccc(Cl)c(Cl)c3)CC2)c1`, the “activity change, negative = inhibition” value was -8.7%. With `CN1CCN(c2cccc(Nc3nn4c(=O)c5ccc(C(F)(F)F)cc5nc4s3)c2)CC1` the “activity change, negative = inhibition” value was -9.81%. With `Nc1ccc(S(=O)(=O)N2CCCN(S(=O)(=O)c3ccc4c(c3)OCCO4)CC2)cc1` the “activity change, negative = inhibition” value was 3.56%. In the case of `CCOC(=O)C1CCN(C(=O)CNC(=O)Nc2ccccc2Cl)CC1`, the “activity change, negative = inhibition” value is reported as 3.94%. For `O=[S+]([O-])(Nc1ccccc1)c1ccc(NCc2cccc(C(F)(F)F)c2Cl)cc1`, the “activity change, negative = inhibition” value was 2.94%. For `O=C(O)c1ccc(S(=O)(=O)N[C@H](Cc2ccc(C(F)(F)F)cc2)C(=O)O)cc1`, the “activity change, negative = inhibition” value was -4.4%. In the case of `CCOC(=O)CCc1cc(F)c(S(=O)(=O)N2CCN(S(=O)(=O)c3ccc4c(c3)OCCO4)CC2)cc1F`, the “activity change, negative = inhibition” value is reported as 5.87%. With `CC(=O)Nc1ccc(S(=O)(=O)Nc2ccc(C)c(C)c2)cc1` the “activity change, negative = inhibition” value was 3.53%. In the case of `Cc1ccc(C)c(OC2=NS(=O)(=O)c3ccccc32)c1`, the “activity change, negative = inhibition” value is reported as -4.55%. `CCCCN(C)C(=O)Cn1nc(-c2ccccc2C)ccc1=O` was tested, and the “activity change, negative = inhibition” value was 7.38%. With `CCNC(=O)c1ccc(-c2ccc3ncnc(NCc4nccs4)c3c2)o1` the “activity change, negative = inhibition” value was -17.2%. In the case of `O=C(O)c1ccc(O)c2ncc(N3CCCCC3)cc12`, the “activity change, negative = inhibition” value is reported as -3.67%. `Cc1ccc(OCCn2c(CCNC(=O)C3CCCCCC3)nc3ccccc32)cc1` was tested, and the “activity change, negative = inhibition” value was 7.72%. For `Cn1ccc2cc(-c3ccc4ncnc(NCc5cccnc5)c4c3)ccc21`, the “activity change, negative = inhibition” value was -3.03%. For `Cc1nc(CCNc2ncnc3ccc(-c4ccc5c(c4)OCO5)cc23)cs1`, the “activity change, negative = inhibition” value was 3.7%. With `COc1ccc(N2C(=O)c3ccccc3S2(=O)=O)cc1` the “activity change, negative = inhibition” value was 0.496%. With `COC(=O)c1cc2c(s1)c1cnn(Cc3ccccc3F)c(=O)c1n2C` the “activity change, negative = inhibition” value was 4.03% [at 57.7 µM]. `Clc1ccc(CSc2nc3ncc(Br)cc3[nH]2)cc1` was tested, and the “activity change, negative = inhibition” value was 1.11%.
